Here are results for 40 molecules from PubChem BioAssay (EPA / NIEHS).

Activity calls are given as the source filed them. How the source made its calls: active means hit-call score of the fitted dose curve at least 0.9, where 1 is the maximum; inactive means score below 0.9.

This assay is described as follows: APR_HepG2_MitoMass_72hr: Apredica 72-hour HepG2 Assay for Mitochondrial Mass (AID 2282924).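 Further: MitoTracker Red CMXRos stain intensity per cell imaged as mitochondrial mass.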 Particulars: high-content imaging, actives raise or lower the signal. The procedure:
APR_HepG2_72hr is a cell-based, multiplexed-readout assay that uses HepG2, a human liver cell line, with measurements taken at 72 hours after chemical dosing in a 384-well plate.APR_HepG2_MitoMass_72hr is one of 10 assay component(s) measured or calculated from the APR_HepG2_72hr assay. It is designed to make measurements of cell phenotype, a form of morphology reporter, as detected with fluorescence intensity signals by HCS Fluorescent Imaging technology.Data from the assay component APR_HepG2_MitoMass_72hr was analyzed into 1 assay endpoint. This assay endpoint, APR_HepG2_MitoMass_72hr, was analyzed with bidirectional fitting relative to DMSO as the negative control and baseline of activity. Using a type of morphology reporter, gain or loss-of-signal activity can be used to understand changes in the signaling. Furthermore, this assay endpoint can be referred to as a primary readout, because this assay has produced multiple assay endpoints where this one serves a signaling function. To generalize the intended target to other relatable targets, this assay endpoint is annotated to the cell morphology intended target family, where the subfamily is organelle conformation.
Cells were treated with dimethyl sulfoxide (DMSO) as a solvent control at a final concentration of 0.5% v/v or with compounds in DMSO with a resulting final DMSO concentration of 0.5% v/v. Compound treatment was done at concentrations of 0.39, 0.78, 1.56, 3.12, 6.24, 12.5, 25, 50, 100, and 200 uM in duplicate on each plate. Cells were treated with compounds for 1, 24, or 72 hr. Carbonyl […] m-chloro-phenylhydrazone (CCCP) and taxol were used as positive controls for mitochondrial function and cytoskeletal stability, respectively; DMSO served as the negative control for this experiment. Cells were fixed by the direct addition of 50 uL formaldehyde in Hank's Balanced Salt Solution (HBSS) to a final concentration of 3.7%. After incubation in the fixation medium for 30 min at room temperature (293-298 K), cells were rinsed twice with HBSS and treated with cell permeabilization buffer (16 uL of 0.5% Triton X-100) for 10 min at room temperature (293-298 K) before labeling. For mitochondrial membrane potential and mitochondrial measurements, pre-fixed cells were incubated with 50 uL of MitoTracker Red CMXRos (Invitrogen) at a concentration of 250 nM for 30 min before fixation. In the remaining cases, post-fixed cells were labeled by incubation with a multiplexed mixture of primary antibodies in HBSS for 60 min at room temperature (293-298 K) to detect immunoreactivity of c-Jun (1:500), phospho-histone H3 (1:100), phospho-histone H2A.x (1:200), p53 (1:400), alpha-tubulin (1:200) and Hoechst 33342 (2 ug/mL). Cells were labeled for multiplexed imaging on two separate plates: a) Hoechst 33342, MitoTracker Red, phospho-histone H3, and alpha-tubulin, and b) Hoechst 33342, phospho-histone H2A.x, and c-Jun. A final rinse with HBSS (50 uL) was performed before analysis. The primary and secondary antibodies for the proteins were phospho-histone H3 (rabbit anti-phospho-histone H3 and FITC-donkey anti-rabbit IgG), phospho-histone H2A.x (mouse anti-phospho-histone H2A.x and FITC-donkey anti-mouse IgG), c-Jun (rabbit anti-phospho-c-Jun and Cy3-donkey anti-rabbit IgG), p53 (sheep anti-p53 and Cy5-donkey anti-sheep IgG), alpha-tubulin (mouse anti-alpha-tubulin and Cy5-donkey anti-mouse IgG). These antibodies are available as the CellCiphr HepG2 assay kit (Millipore).Digital images of each well were captured using a Cellomics ArrayScan VTI (Thermo Scientific Cellomics) (0.8 NA objective, 0.63x optical coupler, and XF-93 filter set) at 20x magnification. The images were acquired using the autofocus feature of the ArrayScan instrument, which entails the following steps. First, the camera focuses on channel 1 (Hoechst 33342), where nuclei are identified. Second, a Z offset of 1 um is used for capturing mitochondria (MitoTracker Red). […]
Regarding `CCC1(c2ccccc2)C(=O)N=C(O)NC1=O` (stereo not given), the call was inactive.

With `CCC(C)(C)c1ccc(O)cc1`, the AC50 (in general, the midpoint of the concentration-response curve, whichever way the signal moves) is 88 µM (active).

For `Cc1ccc(N)cc1N`, the outcome was inactive.

Consider `O=P1(N(CCCl)CCCl)NCCCO1` (stereo not given), for which the outcome was inactive.

As to `CCCCN(CCCC)SN(C)C(=O)Oc1cccc2c1OC(C)(C)C2`, the call was inactive.

For the molecule `ClC(Cl)c1ccccc1`, the molecule was called inactive.

For the molecule `CCOP(=S)(Oc1ccc([N+](=O)[O-])cc1)c1ccccc1` (stereo not given), the outcome was inactive.

As to `Cc1ccc([N+](=O)[O-])cc1C`, the result was inactive.

Consider `CN(C)C(=O)Cl`, for which the molecule was called inactive.

Consider `c1ccc2c(c1)Nc1ccccc1S2`, for which the result was inactive.

As to `CC(C)(C)OOC(C)(C)C`, the call was inactive.

As for `CSC(C)(C)C=NO`, the outcome was inactive.

With `CCNc1nc(Cl)nc(NC(C)(C)C)n1`, the call was inactive.

As to `CCCCc1ccccc1`, the result was inactive.

As for `Nc1cc2c3c(c1)C(c1ccccc1)=N[C@@H](NC(=O)c1cccnc1)C(=O)N3CC2`, the result was inactive.

For the molecule `ClC1=C(Cl)C2(Cl)C3C(Cl)C(Cl)CC3C1(Cl)C2(Cl)Cl` (stereo not given), the AC50 was 136 µM (active).

In the case of `c1ccc(OP(Oc2ccccc2)Oc2ccccc2)cc1`, the result was inactive.

With `O=[N+]([O-])c1ccc(Cl)c(Cl)c1`, the outcome was inactive.

For `O=P(Oc1ccccc1)(Oc1ccccc1)Oc1ccccc1`, the outcome was inactive.

Turning to `COCCOCCO`, the molecule was called inactive.

Take `CCOC(=O)c1ccccc1C(=O)OCC`: the molecule was called inactive.

As for `CC(C)(C)c1ccc(O)cc1`, the call was inactive.

For the molecule `CCOP(=S)(OCC)SCSCC`, the molecule was classed as inactive.

`ClC(Cl)(Cl)c1ccccc1`: the outcome was inactive.

Take `OCC1CO1` (stereo not given): the call was inactive.

Turning to `CCCCCCCc1ccc(O)cc1`, the outcome was inactive.

For the molecule `CCCN(CCC)c1c([N+](=O)[O-])cc(C(C)C)cc1[N+](=O)[O-]`, the half-maximal activity concentration (AC50) was 40.9 µM (active).

As to `CCOc1ccc(C(C)(C)COCc2cccc(Oc3ccccc3)c2)cc1`, the call was inactive.

Turning to `CC(Cc1ccc(OCC(=O)O)cc1)NCC(O)c1csc(C(F)(F)F)n1` (stereo not given), the call was inactive.

In the case of `O=C(O)C(Cl)Cl`, the outcome was inactive.

With `O=[N+]([O-])c1ccccc1`, the call was inactive.

In the case of `Nc1ccc2ccccc2c1`, the AC50 is 69.8 µM (active).

For `[N-]=[N+]=[N-]`, the molecule was classed as inactive.

As for `Cc1cccc(N)c1`, the outcome was inactive.

Regarding `Cc1ccc(O)cc1C`, the molecule was called inactive.

Consider `CC(Cl)(Cl)C(=O)O`, for which the result was inactive.

Turning to `CCN(CC)c1ccccc1`, the outcome was inactive.

As for `Nc1ccc(Cl)cc1`, the result was inactive.

Turning to `c1nc[nH]n1`, the result was inactive.

Turning to `CCOS(=O)(=O)OCC`, the call was inactive.
